target: T1, ETS1 (UniProt P14921); test: ETS1 binding intensity (PBM fluorescence) in presence of RUNX1, normalised to ETS1-only experiment (arbitrary fluorescence units); higher = stronger binding; details: ETS1 concentration 1 nM; RUNX1 concentration 25 nM
T1 sequence: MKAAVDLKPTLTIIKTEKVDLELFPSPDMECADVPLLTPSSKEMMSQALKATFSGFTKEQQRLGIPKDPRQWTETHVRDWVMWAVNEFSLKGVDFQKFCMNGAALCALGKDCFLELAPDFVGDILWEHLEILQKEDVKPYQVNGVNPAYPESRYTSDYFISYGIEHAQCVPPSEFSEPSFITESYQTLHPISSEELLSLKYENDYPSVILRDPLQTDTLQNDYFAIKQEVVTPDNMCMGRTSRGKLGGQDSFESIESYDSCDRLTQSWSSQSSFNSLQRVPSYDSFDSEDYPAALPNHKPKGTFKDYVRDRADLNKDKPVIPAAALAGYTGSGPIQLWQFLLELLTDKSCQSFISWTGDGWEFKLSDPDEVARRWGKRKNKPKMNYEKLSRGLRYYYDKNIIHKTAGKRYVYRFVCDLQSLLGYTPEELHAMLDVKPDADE
Procedure: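 Cooperative genomic-context PBM: 36-bp genomic probes with neighbouring ETS1 and RUNX1 sites, double-stranded on Agilent 4x180k arrays. Full-length recombinant human ETS1 (1 nM) was incubated alone or with RUNX1 (25 nM) and detected with anti-ETS1 antibody plus Alexa488 secondary. Value is the median fluorescence intensity over 4 replicate spots; the ETS1+RUNX1 data were normalised to the ETS1-only data using probes without RUNX1 sites. The 36-bp variable region sits on the array probe with constant linker/primer flanks that are not printed.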

Sequence	ETS1 binding intensity
GAGAATGAAGAGGAAATGTGGGGACAGACAGAACTG	1170
ATGAACCACTTCCTGTGTGTTCCCACAGAGGTCAGG	4320
GTCTTCACATGTAGGGGAAGTGGGTTAGCGTAGGAG	1260
TCCCCTGTCTTCCGGAGGCTGCGGCGCAGCGGCGCA	519
CCGGGCCTCCAGACGGAACTGTGGGCGAGGGGAGGG	404
TAAGTGAATTTCCTGCCCGCCTCCGCCCACAGCGTA	744
TGCAGCTATGGCCGGAAGCCTGTGGGTGTGGGAGGA	4580
GGCCCCTGCTTCCGGGTGTGACGCGAACCGCGGGCA	1050
GGCAGCCGGCTTCCGGCTGTGGGTGGTGCGGGGGAC	1820
GTGGTCGGGAGGGGAAGTGAGGCGGTTACCTCGGCG	689
CGTAGCGAGGAGCGGAAAACGCGGTAACCAAGGCGG	1050
CTCCGCCTTTCACTTCCTAGTAACCGCCCTCCCTTG	647
GAAGAAGTCAGGAAATGCTGCCGCAGCAGCCAGCCC	1070
ACCACCCCCCGTTTCCTCCGAAGTGGTTGGTGCCTT	494
TTGCTCCCGGAAGCCCCGCCCGACCGCGGCTCCTGA	1970
GTCCTCTTCCTGTCCCCCAGGTGGGCATGTGGTTTG	751
TAGCCGTACGGAAATGTTTGTGGTTCTCTGCATCTA	1010
GGCCCGGCCGGAAGAAGCCACCTCCCCCGCACGCGT	2860
CCGTGTCAGTGAGGATGTGGGCTGCCGGGCTGGGCG	753
TAGGCTGAAGACTTCCGCCCCGCAGAGGACTTGCCT	974

Sequence	ETS1 binding intensity
TGGCAGCGGGTGCGGAAACCACAGGCCTCCAGGCTT	1520
CTGCCCAGCCACTTCCTGCCCAACCACAGACTGACA	4910
TCGGAACGGAAGGGAGGCACGAAACCGCGAGTGGAG	1840
GAGCAACCAGGAAGAGCTTTGGCTGTGGGCTAAGAT	441
AAGCTTCCTGGCCCTTTAAAAATGGCGGTTCCGCAC	714
AAGGTGGAAAAAGGATGTGGTTCTAAGCTGGCTTCT	1120
CGACAGAGGACACTTCCTTTTGCGGGTGGCGGCGAA	1170
CCCTGACTTTTACGGAAATAGCGGTCCAAAAGCGCC	1080
TCCCTTACCTTCCTGCTGCCACCAAACCACCAAACC	1040
GGCCGACGGGAAGTGTAGTCCGGCCTGCGGTCCGGG	1910
TGACTTCCTCCTCTTCACTAACAGAAACCTCAATTT	526
GGCGGTGACCGGAAGAGCTGAGTCACCGCAGGCGAC	11300
GGACTTCCTGAAGCCAGATCGGTTTACCACAGTCAG	599
ACCAAACGTCACATCCGCGGTGCTGCTGTAATCCCA	389
GAAGAGAAAGGAAACGGCTCGCGGTTTCTGGGGTTC	3150
GAGGCCGAAAGGAAGTTTGAGGTTAAGCACAAGATG	1900
CAAAAGTGCTTCCTCTCGAGGGGTTGTGGTTCTTAC	520
CCGAGACACATGGGATGTGGGCGGGAGGAGGAATTG	941
GAGCACAGGAAAAGCTGGTGCCAACCACAAGTGCTT	1130
GCACCATCTCCCGACTTCCGCGGTGTCCCAGGTCCT	434

From the supplement of paper PMC10681739
